The text below walks through data of PubChem BioAssay.

Test [1] deals with transactivating tegument protein VP16 (Human herpesvirus 1). The test is described as follows: compounds suppressing VP16-driven luciferase signal – cell-based, luminescence, single concentration, counter-screen for SRC2 inhibitor project (AID 652007; in the data active = inhibition above about 36%). The conditions noted are these: cell-based VP16 transactivation luciferase reporter, at 8.9 µM, active compounds read high.
The target of test [2] is Nuclear receptor coactivator 2 (Homo sapiens) (UniProt Q15596). Nature of the test: inhibition of GAL4-SRC2 driven luciferase expression – cell-based, luminescence, HEK293, triplicate, confirmation (AID 652008).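 Note: 0% = DMSO-treated cells and 100% = Gossypol at 36 µM.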 The note with it: HEK293 GAL4-SRC2 luciferase reporter, at 8.9 µM, active compounds read high. In general terms: In a reporter assay the amount or activity of a reporter protein is the signal.

Unmarked numbers belong to inactive results. Active and inactive are the calls of the source.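 Rule for the calls, unless noted: active = mean inhibition above 46.5%, the solvent-only control mean plus 3 SD; inactive = the rest.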

Chain of Nuclear receptor coactivator 2 (Homo sapiens) (Q15596 whole entry, looked up, the tested form may be a part): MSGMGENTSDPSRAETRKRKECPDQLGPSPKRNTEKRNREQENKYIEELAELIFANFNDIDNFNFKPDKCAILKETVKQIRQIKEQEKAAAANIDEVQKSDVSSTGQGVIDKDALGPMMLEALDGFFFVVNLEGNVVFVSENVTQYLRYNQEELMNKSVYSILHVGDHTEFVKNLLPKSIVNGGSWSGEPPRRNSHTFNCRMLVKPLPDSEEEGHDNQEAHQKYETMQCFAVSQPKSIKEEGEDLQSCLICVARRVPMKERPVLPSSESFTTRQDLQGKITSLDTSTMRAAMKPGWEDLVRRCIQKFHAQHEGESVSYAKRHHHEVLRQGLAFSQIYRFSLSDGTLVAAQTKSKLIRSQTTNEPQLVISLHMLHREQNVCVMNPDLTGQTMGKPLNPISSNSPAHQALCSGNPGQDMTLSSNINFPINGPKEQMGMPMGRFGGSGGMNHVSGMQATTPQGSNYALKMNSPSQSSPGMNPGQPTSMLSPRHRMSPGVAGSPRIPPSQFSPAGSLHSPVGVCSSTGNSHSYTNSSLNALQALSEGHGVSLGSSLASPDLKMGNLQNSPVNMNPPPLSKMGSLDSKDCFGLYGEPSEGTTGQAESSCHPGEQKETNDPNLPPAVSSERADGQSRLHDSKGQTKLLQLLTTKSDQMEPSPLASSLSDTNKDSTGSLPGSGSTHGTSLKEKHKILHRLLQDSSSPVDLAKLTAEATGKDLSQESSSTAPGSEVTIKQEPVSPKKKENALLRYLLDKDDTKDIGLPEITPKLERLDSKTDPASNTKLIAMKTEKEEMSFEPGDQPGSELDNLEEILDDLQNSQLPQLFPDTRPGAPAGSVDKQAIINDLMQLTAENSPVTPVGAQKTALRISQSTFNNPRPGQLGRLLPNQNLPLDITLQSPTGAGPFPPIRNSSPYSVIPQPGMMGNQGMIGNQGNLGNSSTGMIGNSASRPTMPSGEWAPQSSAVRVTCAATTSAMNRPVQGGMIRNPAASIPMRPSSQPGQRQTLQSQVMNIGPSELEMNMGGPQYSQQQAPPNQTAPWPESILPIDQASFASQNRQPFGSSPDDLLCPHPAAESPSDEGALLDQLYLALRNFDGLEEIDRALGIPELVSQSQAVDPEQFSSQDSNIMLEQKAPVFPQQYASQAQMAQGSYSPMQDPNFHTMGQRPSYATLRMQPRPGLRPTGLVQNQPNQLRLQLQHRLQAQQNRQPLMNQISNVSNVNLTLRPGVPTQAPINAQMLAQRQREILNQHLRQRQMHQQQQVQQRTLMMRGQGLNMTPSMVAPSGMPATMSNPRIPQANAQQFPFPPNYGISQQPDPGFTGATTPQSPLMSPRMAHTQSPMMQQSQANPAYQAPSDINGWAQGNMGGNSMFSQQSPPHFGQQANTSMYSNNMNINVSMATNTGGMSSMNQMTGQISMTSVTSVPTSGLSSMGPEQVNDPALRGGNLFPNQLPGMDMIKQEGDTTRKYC

On to `CCOC(=O)C1CCN(c2ncnc3c2cnn3-c2ccc(OC)cc2)CC1`, for which the values for the inhibition in test [1] and in test [2] were -22.3% and 39.2%, respectively.
As for `N#CC1CCCc2c1[nH]c1ccc([N+](=O)[O-])cc21` (stereo unspecified), the inhibition is -27% in test [1] and -16.7% in test [2].
As to `Cc1ccc(Cl)cc1N1CCN(C(=O)CCS(=O)(=O)c2ccc3c(c2)NC(=O)CO3)CC1`, the inhibition in test [1] was 13.9%; in test [2], 30.1%.
The corresponding values for `Cc1cc(C)c(C)c(N=Nc2nc3ccccc3n2C)c1C` are -75.3% and 49.7% (active).
Regarding `Cc1nc(-c2ccc(NC(=O)c3ccco3)cc2)cs1`, the figures for the inhibition in test [1] and in test [2] were 18.9% and 60.4% (active), respectively.
For `COc1ccc(S(=O)(=O)n2ccc(-c3ccc(OCCN(C)c4ccccn4)cc3)n2)cc1`, the inhibition in test [1] was 3.56%; in test [2], 30.2%.
As for `O=C(CSc1nc2[nH]c(=O)[nH]c(=O)c2s1)Nc1cccc(F)c1`, the figures for the inhibition in test [1] and in test [2] were 0.35% and -0.5%, respectively.
Turning to `COc1cc(SC)ccc1C(=O)Nc1ncc(C)s1`, the inhibition was 10.3% in test [1] and 24% in test [2].
The corresponding values for `CN(C)c1ccc(NC(=S)c2ccccn2)cc1` are 1.77% and 59.6% (active).
On the same counts, the results for `Cc1ccc(C2=[N+]([O-])C3(CCCCC3=O)N(O)C2(C)C)cc1` (stereo unspecified) are -5.08% and -2.69%.
As to `COc1cc(/C=C2\COC/C(=C\c3cc(OC)c(OC)c(OC)c3)C2=O)cc(OC)c1OC`, the values for the inhibition in test [1] and in test [2] were 96.8% (active) and 97.7% (active), respectively.
`COc1cc(NC(=O)c2cccs2)c(C(=O)OCC(=O)c2cc(C)n(-c3ccccc3)c2C)cc1OC`: the inhibition in test [1] is 27.5%; in test [2], 67% (active).
On the same counts, the results for `COc1cccc(-c2nc(-c3ccccn3)no2)c1` are -20.4% and 24.9%.
On the same counts, the results for `CC(=O)Nc1cccc(-c2cc(NC(C)=O)c3ncc(-c4ccccc4)n3c2)c1` are -11.4% and 2.68%.
`CCCCn1c(CCC)nc([N+](=O)[O-])c1Sc1ccc(Cl)cn1`: the inhibition in test [1] is 13.2%; in test [2], 20.7%.
The corresponding values for `COC(=O)[C@H]1[C@@H](O)[C@@]2(O)c3c(OC)cc(OC)cc3O[C@@]2(c2ccc(OC)cc2)[C@@H]1c1ccc(F)cc1` are 32.4% and 51.4% (active).
In the case of `O=C(CCl)Nc1ccc(-c2ccccc2)cc1`, the inhibition in test [1] is 32.4%; in test [2], 65.6% (active).
On the same counts, the results for `Cc1nc2scc(C)n2c(=O)c1S(=O)(=O)Nc1ccc(OC(F)(F)F)cc1` are -5.83% and 6.78%.
As to `CC(C)(C)c1ccc(C(=O)CCC(=O)OCC(=O)NCCc2ccc(S(N)(=O)=O)cc2)cc1`, the inhibition is 26.1% in test [1] and 37.1% in test [2].
On the same counts, the results for `Cc1ccc2cccc(NS(=O)(=O)c3ccccc3)c2n1` are 75.5% (active) and -19.5%.
On the same counts, the results for `CC(=O)CC[C@@H]1CC[C@]2(CCCN(S(C)(=O)=O)C2)O1` are -18.6% and -4.54%.
On to `Oc1cc2ccccc2cc1-c1nnc2n1-c1ccccc1SC2`, for which the results for the inhibition in test [1] and in test [2] were 5.09% and 3.52%, respectively.
For `CC(=O)C1=CCC(c2ccccc2Cl)N(S(=O)(=O)c2ccc(C)cc2)C1` (stereo unspecified), the inhibition is 13.9% in test [1] and 15.3% in test [2].
On the same counts, the results for `Cc1c(CCC(=O)NCCCC(=O)O)c(=O)oc2cc3oc4c(c3cc12)CCCC4` are 47.5% (active) and 65% (active).
On the same counts, the results for `Cc1cccc(Nc2nc(NCc3ccco3)c3ccccc3n2)c1` are 25.1% and 33.9%.
As for `CCOC(=O)c1ccc(-c2ccc(N3C(c4cccc(OC)c4)=Cc4ccc(F)cc4C3CC(C)=O)cc2)cc1F` (stereo unspecified), the inhibition in test [1] was -0.77%; in test [2] it was 21.3%.
As to `O=C(CCl)N1c2ccccc2CCc2ccccc21`, the figures for the inhibition in test [1] and in test [2] were 29.1% and 31.7%, respectively.
With `Cc1cc(C)cc(NC(=O)Nc2cc(S(=O)(=O)N(C)C)ccc2C)c1`, the inhibition is -9.93% in test [1] and -21.3% in test [2].
As for `CCOc1ccc(-c2cc(CCCC(=O)NCCc3ccccc3)no2)cc1`, the inhibition in test [1] was 6.55%; in test [2], 44.9%.
The corresponding values for `O=C(C(O)c1ccc(Br)cc1)N1CCC(Nc2ccc3[nH]ncc3c2)CC1` (stereo unspecified) are -4.16% and -7.36%.
With `COc1cc(OC)cc(C2=Cc3ccc(OC)cc3C(CC(C)=O)N2c2ccc(C#CC3(O)CCCCC3)cc2)c1` (stereo unspecified), the results for the inhibition in test [1] and in test [2] were -2.24% and 19.6%, respectively.
On the same counts, the results for `Cc1ccc2nc(C)cc(Nc3ccc4c(c3)OCCO4)c2c1` are -23.7% and 0.71%.
The corresponding values for `Cc1ccc(/C=C2/SC(=S)N(CCCC(=O)Nc3cc([N+](=O)[O-])ccc3O)C2=O)cc1` are 27.4% and 49.7% (active).

The term inhibition denotes the relative decrease from the control value, in per cent.
